Laboratory results from PubChem BioAssay.
Inconclusive results are not listed. Activity calls are given as the source filed them. Unless noted, no stated cut-off is given here; in the data, active means inhibition above about 80%; inactive means the rest.

Tests used:
[1] = growth inhibition of DIPG glioma cells, dose response, cell-based, JHH-DIPG-1, MIPE4.0, CellTiter-Glo, qHTS (AID 1347062; cut-off not given, nearly all actives have AC50 up to about 27 µM); settings: JHH-DIPG-1 viability, CellTiter-Glo ATP luminescence
[2] = growth inhibition of DIPG glioma cells, dose response, cell-based, SU-DIPG-XIII, MIPE5.0, CellTiter-Glo, qHTS (AID 1347064; cut-off not given, nearly all actives have AC50 up to about 23 µM); settings: SU-DIPG-XIII viability, CellTiter-Glo ATP luminescence
[3] = viability loss in pontine glioma line – cell-based, SU-DIPG-XXV, MIPE5.0, CellTiter-Glo, qHTS, dose response (AID 1347065; cut-off not given, nearly all actives have AC50 up to about 26 µM;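 further: cells exposed to compound for 48 hours before ATP readout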); settings: CellTiter-Glo ATP luminescence
[4] = JHH-DIPG-1 glioma cell viability, MIPE5.0 library, CellTiter-Glo luminescence, qHTS (AID 1347067; cut-off not given, nearly all actives have AC50 up to about 26 µM;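 further: cells exposed to compound for 48 hours before readout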); settings: JHH-DIPG-1 glioma viability, CellTiter-Glo ATP luminescence
[5] = SU-DIPG-XXV glioma cell viability, MIPE5.0 library, qHTS (AID 1347068; cut-off not given, nearly all actives have IC50 up to about 30 µM)
[6] = LFS_MB_1R medulloblastoma cell growth inhibition, synergistic combos for chromothripsis tumors, cisplatin or BGB combos (AID 1671452); settings: LFS_MB_1R medulloblastoma cells, stronger effect = higher value;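 further: cells exposed for 96 hours before readout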
[7] = CRL2098 osteosarcoma cell growth inhibition, synergistic combos for chromothripsis tumors, BGB or cisplatin IC20 combos (AID 1671454); settings: CRL2098 osteosarcoma cells, drug combinations, stronger effect = higher value;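 further: cells exposed for 96 h before readout; 0% = vehicle DMSO and 100% = killing by high DMSO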
[8] = HD-MB03 medulloblastoma cell growth inhibition, synergistic combos for chromothripsis tumors, BGB or cisplatin IC20 combos (AID 1671455; in the data active means inhibition above about 83%;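 further: 0% = vehicle DMSO and 100% = high DMSO as cytotoxic control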); settings: HD-MB03 medulloblastoma cells, stronger effect = higher value
[9] = UWB1.289 ovarian carcinoma cell growth inhibition, synergistic combos for chromothripsis tumors, BGB or cisplatin combos (AID 1671456); settings: UWB1.289 ovarian carcinoma cells, stronger effect = higher value;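 further: cells exposed to compound for four days; 0% = vehicle DMSO and 100% = killing by high DMSO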
[10] = LFS_MB_2R medulloblastoma cell growth inhibition, synergistic combos for chromothripsis tumors, cisplatin combos (AID 1671457); settings: LFS_MB_2R medulloblastoma cells, stronger effect = higher value;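 further: cells exposed to compound for four days before readout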
[11] = UWB1.289_BRCA1 ovarian cancer growth, cell-based, BGB or cisplatin combinations (AID 1671459); settings: UWB1.289 BRCA1 ovarian carcinoma, drug combinations, stronger effect = higher value
[12] = human astrocyte viability loss, single and combined drugs, cytotoxicity control for chromothriptic childhood tumor combination screen, cell-based, BGB or cisplatin IC20 combos (AID 1671460); settings: Human astrocytes, drug combinations, stronger effect = higher value;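 further: cells exposed to compounds for 96 hours before viability readout; 0% = vehicle and 100% = killing control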
[13] = growth inhibition of BT084 medulloblastoma cells, cell-based, ICGC_MB145, cisplatin and BGB IC40 combos (AID 1671461); settings: drug combinations, stronger effect = higher value;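 further: cells exposed to drugs for 96 hours; 0% = vehicle DMSO and 100% = high DMSO full killing control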
[14] = growth inhibition of RCMB18 medulloblastoma cells, cell-based, cisplatin and BGB IC40 combos (AID 1671462); settings: stronger effect = higher value;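 further: cells exposed to compound for four days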
[15] = growth inhibition of CRL1545 osteosarcoma cells, cell-based, cisplatin and BGB IC20 combos (AID 1671464); settings: stronger effect = higher value;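 further: cells exposed to compound for 96 hours before readout; 0% = vehicle DMSO and 100% = high DMSO killing control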
[16] = growth inhibition of DIPG glioma cells, dose response, cell-based, SU-DIPG-IV, MIPE4.0, CellTiter-Glo, qHTS (AID 1347063; cut-off not given, nearly all actives have AC50 up to about 30 µM;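 further: compound exposure lasted 48 hours before the viability readout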); settings: SU-DIPG-IV viability, CellTiter-Glo ATP luminescence
[17] = SU-DIPG-VI glioma cell viability, MIPE4.0 library, CellTiter-Glo luminescence, qHTS (AID 1347066; cut-off not given, nearly all actives have AC50 up to about 30 µM;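 further: cells exposed to compound for 48 hours before readout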); settings: CellTiter-Glo ATP luminescence
[18] = biological target: Mitogen-activated protein kinase 7 (Homo sapiens) (UniProt Q13164); assay: ERK5 transactivation activators in reporter cells, primary screen, cell-based, HTS (AID 1508626;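 active means luciferase signal above three times the same-plate solvent-only control wells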;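 further: luciferase driven by Gal4-ERK5 fusion binding five Gal4 sites before minimal TATA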); settings: HeLa Gal4-ERK5 transactivation, 18 h, at 5 µM, stronger effect = higher value
[19] = viability rescue of complex I mutant cybrids, primary screen, cell-based, galactose medium, ATP luminescence (AID 1645843;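 active means z-score of at least 1.8 in each of two replicates, scored against plate mean and spread of sample wells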;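 further: positive z means more ATP and so rescue of galactose-driven cybrid death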); settings: complex I mutant cybrid cells, 72 h, stronger effect = higher value
[20] = biological target: ATP-dependent translocase ABCB1 (Homo sapiens) (UniProt P08183); assay: MDR1 (ABCB1) efflux transporter inhibition, cell-based (AID 377; in the data active means fluorescence slope change above about 50%); settings: MDR1-expressing cells, fluorescent substrate accumulation slope; stronger effect = higher value; concentration not given here
[21] = measured here: combination with BGB IC40, at 0.05 µM
[22] = measured here: combination with cisplatin, at 0.5 µM
[23] = measured here: combination with cisplatin, at 5 µM
[24] = measured here: combination with BGB at IC20, at 0.5 µM
[25] = measured here: combination with cisplatin at IC20, at 0.5 µM
[26] = measured here: combo with BGB at IC20, at 0.5 µM
[27] = measured here: combo with cisplatin at IC20, at 0.5 µM
[28] = measured here: inhibition with BGB combination, at 0.05 µM
[29] = measured here: inhibition with cisplatin combination, at 0.05 µM
[30] = BGB combination, concentration series, at 5 µM
[31] = cisplatin combination, concentration series, at 5 µM
[32] = measured here: combo with BGB IC20, at 0.5 µM
[33] = measured here: combo with cisplatin IC20, at 0.5 µM
[34] = cisplatin combination, at 0.5 µM
[35] = measured here: BGB IC40 combination 0.05 uM, at 0.05 µM
[36] = measured here: BGB IC40 combination, at 0.05 µM
[37] = measured here: with BGB IC20 combination, at 0.5 µM
[38] = measured here: with cisplatin IC20 combination, at 0.5 µM

Chain of ATP-dependent translocase ABCB1 (Homo sapiens) (P08183 whole entry, looked up): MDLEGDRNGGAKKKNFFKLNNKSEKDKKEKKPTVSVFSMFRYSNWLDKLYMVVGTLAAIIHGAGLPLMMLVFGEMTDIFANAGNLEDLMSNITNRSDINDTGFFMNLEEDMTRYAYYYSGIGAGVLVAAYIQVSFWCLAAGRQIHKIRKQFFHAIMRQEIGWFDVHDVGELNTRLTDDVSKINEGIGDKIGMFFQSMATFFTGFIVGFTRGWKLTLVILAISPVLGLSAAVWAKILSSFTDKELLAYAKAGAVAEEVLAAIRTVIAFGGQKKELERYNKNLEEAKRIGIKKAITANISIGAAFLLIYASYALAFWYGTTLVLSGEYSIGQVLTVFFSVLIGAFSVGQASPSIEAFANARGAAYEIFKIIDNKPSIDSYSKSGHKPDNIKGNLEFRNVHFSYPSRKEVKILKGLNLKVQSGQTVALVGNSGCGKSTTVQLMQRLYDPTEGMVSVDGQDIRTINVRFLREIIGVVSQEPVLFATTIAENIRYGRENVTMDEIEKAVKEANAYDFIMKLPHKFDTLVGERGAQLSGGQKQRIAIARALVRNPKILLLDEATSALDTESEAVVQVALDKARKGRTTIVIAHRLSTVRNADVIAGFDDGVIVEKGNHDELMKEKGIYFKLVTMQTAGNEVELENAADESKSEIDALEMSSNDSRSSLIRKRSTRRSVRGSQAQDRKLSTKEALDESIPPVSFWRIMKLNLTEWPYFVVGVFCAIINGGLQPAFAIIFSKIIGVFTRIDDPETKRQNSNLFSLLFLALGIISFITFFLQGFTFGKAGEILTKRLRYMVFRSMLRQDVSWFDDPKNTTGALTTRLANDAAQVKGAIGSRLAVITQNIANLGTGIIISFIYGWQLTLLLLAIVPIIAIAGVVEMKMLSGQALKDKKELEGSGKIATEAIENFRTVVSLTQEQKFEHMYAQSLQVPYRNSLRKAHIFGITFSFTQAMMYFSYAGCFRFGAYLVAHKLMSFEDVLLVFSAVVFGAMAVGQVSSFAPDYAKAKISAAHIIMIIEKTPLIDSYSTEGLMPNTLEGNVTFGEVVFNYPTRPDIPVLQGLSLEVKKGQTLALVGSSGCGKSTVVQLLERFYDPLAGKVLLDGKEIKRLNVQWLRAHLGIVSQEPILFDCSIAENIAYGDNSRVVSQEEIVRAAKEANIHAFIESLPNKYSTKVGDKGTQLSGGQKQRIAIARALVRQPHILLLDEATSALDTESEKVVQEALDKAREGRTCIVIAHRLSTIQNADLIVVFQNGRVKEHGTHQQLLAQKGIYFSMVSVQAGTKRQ
Chain of Mitogen-activated protein kinase 7 (Homo sapiens) (Q13164 whole entry, looked up, the tested form may be a part): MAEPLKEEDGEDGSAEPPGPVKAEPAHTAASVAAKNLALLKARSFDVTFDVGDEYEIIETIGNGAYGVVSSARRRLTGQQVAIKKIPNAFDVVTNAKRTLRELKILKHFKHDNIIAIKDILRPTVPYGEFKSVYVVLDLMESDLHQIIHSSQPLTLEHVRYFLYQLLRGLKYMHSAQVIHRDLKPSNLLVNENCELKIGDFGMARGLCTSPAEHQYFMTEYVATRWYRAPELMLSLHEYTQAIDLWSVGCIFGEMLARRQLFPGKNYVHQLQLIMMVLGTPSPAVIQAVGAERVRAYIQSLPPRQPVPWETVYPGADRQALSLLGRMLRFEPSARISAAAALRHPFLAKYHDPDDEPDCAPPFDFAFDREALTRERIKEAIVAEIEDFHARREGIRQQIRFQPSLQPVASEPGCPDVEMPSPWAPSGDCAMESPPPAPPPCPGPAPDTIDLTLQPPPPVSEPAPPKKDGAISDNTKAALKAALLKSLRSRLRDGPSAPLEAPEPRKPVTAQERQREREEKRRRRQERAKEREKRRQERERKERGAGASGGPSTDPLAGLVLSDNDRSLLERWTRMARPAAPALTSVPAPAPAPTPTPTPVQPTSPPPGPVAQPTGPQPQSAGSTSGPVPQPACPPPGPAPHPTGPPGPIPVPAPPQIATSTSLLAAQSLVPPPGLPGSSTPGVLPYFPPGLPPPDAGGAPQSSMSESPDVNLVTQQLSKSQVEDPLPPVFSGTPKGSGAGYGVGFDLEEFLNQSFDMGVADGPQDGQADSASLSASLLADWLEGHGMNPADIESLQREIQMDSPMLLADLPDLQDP

Q: Which results are given for `CNC1CCCN(c2c(F)cc3c(=O)c(C(=O)O)cn(C4CC4)c3c2OC)C1` (stereo not drawn)?
A: outcome [1]: inactive; outcome [2]: inactive; outcome [3]: inactive; outcome [4]: inactive; outcome [5]: inactive; inhibition ([6]; at 0.5 µM): -44.6% (inactive); inhibition [6, 21]: -12.2%; inhibition [6, 22]: -60.6%; inhibition [6, 23]: -26%; inhibition ([7]; at 0.5 µM): -81.1% (inactive); inhibition [7, 24]: -82.3%; inhibition [7, 25]: -105%; inhibition ([8]; at 0.5 µM): -11% (inactive); inhibition [8, 26]: -20.4%; inhibition [8, 27]: -17.8%; inhibition ([9]; at 0.5 µM): -14.8% (inactive); inhibition [9, 28]: -34.6%; inhibition [9, 29]: 0.742%; inhibition ([10]; at 0.5 µM): -13.2% (inactive); inhibition [10, 22]: -14.1%; inhibition [10, 23]: -12.8%; inhibition [11, 30]: -8.91%; inhibition ([11]; at 0.5 µM): -19.1% (inactive); inhibition [11, 31]: -12.5%; inhibition ([12]; at 0.5 µM): 2.51% (inactive); inhibition [12, 32]: -0.992%; inhibition [12, 33]: -5.96%; inhibition ([13]; at 0.5 µM): -3.94% (inactive); inhibition [13, 34]: -12.4%; inhibition ([13]; cisplatin combination, at 5 µM): -20.7%; inhibition [13, 35]: -4.46%; inhibition ([13]; single agent, at 5 µM): -9.28%; inhibition ([14]; at 0.5 µM): -11% (inactive); inhibition ([14]; cisplatin combo, at 5 µM): -11%; inhibition [14, 36]: -0.266%; inhibition [14, 22]: -4.57%; inhibition ([14]; single agent, at 5 µM): -28%; inhibition ([15]; at 0.5 µM): -47.5% (inactive); inhibition [15, 37]: -52.5%; inhibition [15, 38]: -45%; inhibition ([15]; single agent, at 0.05 µM): 2.8%; inhibition ([15]; single agent, at 5 µM): -16.1%

Q: What does the source list for `O=C(O)[C@H](O)[C@@H](O)[C@H](O[C@@H]1O[C@H](CO)[C@H](O)[C@H](O)[C@H]1O)[C@H](O)CO`?
A: outcome [2]: inactive; outcome [3]: inactive; outcome [4]: inactive; outcome [5]: inactive

Q: Which results are given for `CN1CCN(c2c(F)cc3c(=O)c(C(=O)O)cn4c3c2OCN4C)CC1`?
A: outcome [1]: inactive; outcome [16]: inactive; outcome [17]: inactive; inhibition ([6]; at 0.5 µM): -24.2% (inactive); inhibition [6, 21]: -29.1%; inhibition [6, 22]: -7.67%; inhibition [6, 23]: 23.6%; inhibition ([7]; at 0.5 µM): -52.3% (inactive); inhibition [7, 24]: -51%; inhibition [7, 25]: -59.8%; inhibition ([8]; at 0.5 µM): -2.64% (inactive); inhibition [8, 26]: 4.92%; inhibition [8, 27]: 0.073%; inhibition ([9]; at 0.5 µM): -1.17% (inactive); inhibition [9, 28]: -15.9%; inhibition [9, 29]: 9.55%; inhibition ([10]; at 0.5 µM): -13.7% (inactive); inhibition [10, 22]: -20.3%; inhibition [10, 23]: -60.6%; inhibition [11, 30]: 1.13%; inhibition ([11]; at 0.5 µM): 0.06% (inactive); inhibition [11, 31]: 8.22%; inhibition ([12]; at 0.5 µM): 6.55% (inactive); inhibition [12, 32]: 4.16%; inhibition [12, 33]: 12.5%; inhibition ([13]; at 0.5 µM): -6.03% (inactive); inhibition [13, 34]: -9.98%; inhibition ([13]; cisplatin combination, at 5 µM): 4.69%; inhibition [13, 35]: 6.42%; inhibition ([13]; single agent, at 5 µM): -5.93%; inhibition ([14]; at 0.5 µM): -12.6% (inactive); inhibition ([14]; cisplatin combo, at 5 µM): -14.3%; inhibition [14, 36]: -20.1%; inhibition [14, 22]: -5.19%; inhibition ([14]; single agent, at 5 µM): -1.41%; inhibition ([15]; at 0.5 µM): -1.5% (inactive); inhibition [15, 37]: -0.247%; inhibition [15, 38]: -4.44%; inhibition ([15]; single agent, at 0.05 µM): -8.36%; inhibition ([15]; single agent, at 5 µM): 2.43%

Q: For `C[C@H]1[C@H](NC(=O)/C(=N/OC(C)(C)C(=O)O)c2csc(N)n2)C(=O)N1S(=O)(=O)O` (stereo in doubt), which outcome [1] is on record?
A: inactive

Q: And the outcome [16]?
A: inactive

Q: And the outcome [17]?
A: inactive

Q: With `Clc1ccc(C(Cn2ccnc2)OCc2ccsc2Cl)c(Cl)c1` (stereo not drawn) as the compound, how does the outcome [1] read?
A: inactive

Q: And the luciferase signal [18]?
A: 72 AU (inactive)

Q: What about the z-score [19] of the same compound?
A: -1.6 (inactive)

Q: Which fluorescence slope change [20] does the source give for `N=C(N=C(N)N)N1CCOCC1` here?
A: 25.2% (inactive)

Q: What about the outcome [16] of the same compound?
A: inactive

Q: And the outcome [17]?
A: inactive

Q: And the z-score [19]?
A: 0.495 (inactive)

Q: What about the inhibition ([6]; at 0.5 µM) of the same compound?
A: -2.71% (inactive)

Q: And the inhibition [6, 21]?
A: 2.02%

Q: What about the inhibition [6, 22] of the same compound?
A: 8.46%

Q: And the inhibition [6, 23]?
A: -12.4%

Q: What about the inhibition ([7]; at 0.5 µM) of the same compound?
A: -24.9% (inactive)

Q: And the inhibition [7, 24]?
A: -15.5%

Q: And the inhibition [7, 25]?
A: -34.6%

Q: And the inhibition ([8]; at 0.5 µM)?
A: -2.36% (inactive)

Q: And the inhibition [8, 26]?
A: 3.57%

Q: And the inhibition [8, 27]?
A: -15.2%

Q: And the inhibition ([9]; at 0.5 µM)?
A: 6.16% (inactive)

Q: What about the inhibition [9, 28] of the same compound?
A: -1.97%

Q: And the inhibition [9, 29]?
A: 3.05%

Q: What about the inhibition ([10]; at 0.5 µM) of the same compound?
A: 6.81% (inactive)

Q: What about the inhibition [10, 22] of the same compound?
A: 8.19%

Q: And the inhibition [10, 23]?
A: -31.5%

Q: What about the inhibition [11, 30] of the same compound?
A: 1.52%

Q: What about the inhibition ([11]; at 0.5 µM) of the same compound?
A: 3.22% (inactive)

Q: What about the inhibition [11, 31] of the same compound?
A: 4.22%

Q: What about the inhibition ([12]; at 0.5 µM) of the same compound?
A: 2.04% (inactive)

Q: And the inhibition [12, 32]?
A: 7.42%

Q: What about the inhibition [12, 33] of the same compound?
A: -4.5%

Q: And the inhibition ([13]; at 0.5 µM)?
A: 3.57% (inactive)

Q: What about the inhibition [13, 34] of the same compound?
A: -9.16%

Q: What about the inhibition ([13]; cisplatin combination, at 5 µM) of the same compound?
A: 7.43%

Q: What about the inhibition [13, 35] of the same compound?
A: 0.739%

Q: What about the inhibition ([13]; single agent, at 5 µM) of the same compound?
A: -12.3%

Q: What about the inhibition ([14]; at 0.5 µM) of the same compound?
A: 5.29% (inactive)

Q: What about the inhibition ([14]; cisplatin combo, at 5 µM) of the same compound?
A: -26%

Q: What about the inhibition [14, 36] of the same compound?
A: -14.8%

Q: What about the inhibition [14, 22] of the same compound?
A: 25.2%

Q: And the inhibition ([14]; single agent, at 5 µM)?
A: -13.7%

Q: What about the inhibition ([15]; at 0.5 µM) of the same compound?
A: 2.6% (inactive)

Q: What about the inhibition [15, 37] of the same compound?
A: -18.7%

Q: What about the inhibition [15, 38] of the same compound?
A: 11.3%

Q: What about the inhibition ([15]; single agent, at 0.05 µM) of the same compound?
A: 0.225%

Q: And the inhibition ([15]; single agent, at 5 µM)?
A: 8.11%
